Results filed as inconclusive are left out. Calls of active or inactive are those of the source. Calls come from the whole dose curve; as a rule, active = well fitted curve in the direction sought with a large enough effect; inconclusive = small, poorly fitted or top-dose-only effect, or another doubt; inactive = no such curve, though single readings can be large; an effect the other way counts as inactive or inconclusive.
How the values were obtained:
[1] = BET inhibitor-based combinations targeting novel dependencies in MECOM-rearranged (r) AML: OCI-AML3 cell line (AID 2202232); details: CellTiter-Glo luminescence, 48 h; Potency: OCI-AML3 viability; series mostly up to 46 µM; note: nearly all actives have a fitted effect of over 35% in size
How it was run: (§1)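 Readout: CellTiter-Glo luminescence. Exposure: 48 h, 11 concentrations, 500 cells/well. Metric: AUC and within-line Z-AUC after DMSO/empty-well normalization.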

[2] = BET inhibitor-based combinations targeting novel dependencies in MECOM-rearranged (r) AML: MV-4-11 cell line (AID 2202233); details: MV-4-11 AML viability, CellTiter-Glo luminescence, 48 h; series mostly up to 46 µM; note: nearly all actives have a fitted effect of over 45% in size
How it was run: (§2)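 Seeding density was 500 cells/well, and drug exposure lasted 48 hr under standard culture conditions. Read-out used CellTiter-Glo reagent with a 15 min room-temperature incubation before luminescence measurement; AUC and Z-AUC summarize the normalized responses.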

[3] = BET inhibitor-based combinations targeting novel dependencies in MECOM-rearranged (r) AML: UCSD-AML1 cell line (AID 2202235); details: UCSD-AML1 AML cells viability, CellTiter-Glo, 48 h; series mostly up to 46 µM; note: nearly all actives have a fitted effect of over 40% in size
How it was run: as §2

[4] = BET inhibitor-based combinations targeting novel dependencies in MECOM-rearranged (r) AML: AML-191 cell line (AID 2202236; note: nearly all actives have a fitted effect of over 35% in size); details: AML-191 viability, CellTiter-Glo luminescence, 48 h; series mostly up to 46 µM
How it was run: as §1

[5] = BET inhibitor-based combinations targeting novel dependencies in MECOM-rearranged (r) AML: AML-194 cell line (AID 2202237; note: nearly all actives have a fitted effect of over 40% in size); details: AML-194 (MECOM-r AML) viability, CellTiter-Glo, 48 h; series mostly up to 46 µM
How it was run: as §1

[6] = BET inhibitor-based combinations targeting novel dependencies in MECOM-rearranged (r) AML: HNT-34 cell line (AID 2202234); details: HNT-34 AML viability, CellTiter-Glo luminescence, 48 h; series mostly up to 46 µM; note: nearly all actives have a fitted effect of over 35% in size
How it was run: as §2
Potency is the fitted concentration of half-maximal effect.

SMILES | Potency [1] | Potency [2] | Potency [3] | Potency [4] | Potency [5] | Potency [6]
O=C(NC[C@H](O)CO)c1ccncc1Nc1ccc(I)cc1F | 0.0332 µM (active) | 5.9 µM (active) | 0.372 µM (active) |  |  | 
CCC(=O)N1CCOc2c(cc(-c3cc(OC)cc(OC)c3)cc2C(=O)N[C@H]2CCCN(C)C2)C1 | 16.6 µM (active) | 10.5 µM (active) | 20.9 µM (active) | 14.8 µM (active) | 18.6 µM (active) | 
O=C(O)C[C@H]1CCc2c1[nH]c1ccc(OCc3ccc(C4CCCC4)c(C(F)(F)F)c3)cc21 | 13.2 µM (active) | 5.9 µM (active) | inactive |  |  | 
Cn1cc(-c2ccc(-c3cncc(Cl)c3N3CCC4(CCNC4=O)CC3)cc2)cn1 | 16.6 µM (active) | 14.8 µM (active) | inactive |  |  | 
C=CCN(/C=C1\C(=O)O[C@@H](COC)[C@]2(C)C1=C(O)C(=O)C1=C2[C@@H](OC(C)=O)C[C@]2(C)C(=O)CC[C@H]12)CC=C | inactive | 20.9 µM (active) |  | 20.9 µM (active) | 18.6 µM (active) | 20.9 µM (active)
Cc1c(-c2c(-c3ccc(F)o3)sc3ncnc(O[C@@H](Cc4ccccc4OCc4ccnn4CC(F)(F)F)C(=O)O)c23)ccc(OCCN2CCN(C)CC2)c1Cl | 0.296 µM (active) | 0.0235 µM (active) |  | 5.25 µM (active) | 4.68 µM (active) | 0.332 µM (active)
CCN(C(=O)c1c(O)c2c(Cl)cccc2n(C)c1=O)c1ccccc1 | 13.2 µM (active) | 14.8 µM (active) |  | 9.34 µM (active) |  | 
Cc1c(-c2cnccn2)ssc1=S | 2.95 µM (active) | 3.72 µM (active) | inactive | inactive |  | 
